Compound activity from PubChem BioAssay.
Sampled rows, rich in hits. Any-hit rate of the full collection: about 3.1%.
TrxR1 substrate = rat thioredoxin reductase 1 substrate activity; Potency, µM (doses to about 114 µM), inactives show top-dose activity change, negative = substrate turnover; 390,000 tested, 0.01% active; purified TrxR1 substrate turnover, NADPH consumption readout; AID 588456; O89049; note: % is set by controls: 0 for no effect and ±100 for the full control effect; nearly all actives have a fitted effect of over 50% in size
Target sequence (O89049 whole entry, looked up): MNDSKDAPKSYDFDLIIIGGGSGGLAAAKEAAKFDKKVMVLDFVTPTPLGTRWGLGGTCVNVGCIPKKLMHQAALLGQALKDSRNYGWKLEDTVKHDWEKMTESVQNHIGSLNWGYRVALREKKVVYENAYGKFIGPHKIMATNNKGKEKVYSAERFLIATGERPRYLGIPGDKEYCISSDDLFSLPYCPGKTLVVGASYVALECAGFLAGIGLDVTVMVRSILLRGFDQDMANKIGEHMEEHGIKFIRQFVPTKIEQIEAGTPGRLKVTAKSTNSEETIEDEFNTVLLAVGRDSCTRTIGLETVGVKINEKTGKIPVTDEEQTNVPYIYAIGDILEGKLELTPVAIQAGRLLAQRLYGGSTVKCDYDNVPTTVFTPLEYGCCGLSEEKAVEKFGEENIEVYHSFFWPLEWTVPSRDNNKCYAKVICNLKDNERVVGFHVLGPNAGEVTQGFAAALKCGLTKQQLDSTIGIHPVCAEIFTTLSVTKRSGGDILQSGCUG
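Rat TrxR1, dispensed at 90 nM, was prereduced with 400 uM NADPH (final) for 5 min at ~22 deg C, then incubated with compound 15 min before 400 uM selenite. A first-read NADPH fluorescence drop versus no-compound background flagged substrates.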
A549 tox = kills or reduces viability of A549 cells in Nrf2 counter-screen; AID 504648; A549 ARE-Fluc cells, CellTiter-Fluor viability, 18-24 h; Potency, µM (doses to about 46 µM), inactives show at the top dose activity change, negative = cytotoxicity, usual class: inhibitors; 390,000 tested, 0.16% active; note: % is set by controls: 0 for no effect and ±100 for the full control effect
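A549 ARE-Fluc cells in 5% FBS OPTI-MEM, 5000 cells/well, rested 2 h then exposed to compounds in concentration-response for 18-24 h at 37 °C. Viability by CellTiter-Fluor fluorescence (Ex 405/Em 525) after 30 min; luciferase luminescence (BugLite, 15 min, RT) read afterwards.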
IDH1 R132H inh = human IDH1 R132H inhibition; IDH1-R132H enzyme, NADPH consumption, diaphorase/resazurin fluorescence; Potency, µM (doses to about 76.6 µM), for inactives: at the highest dose activity change, negative = inhibition, most hits filed as inhibitors; 390,000 tested, 0.093% active; AID 602179; note: % is set by controls: 0 for no effect and ±100 for the full control effect; nearly all actives have a fitted effect of over 65% in size
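IDH1-R132H (0.5 ug/mL) preincubated 30 min with compound, then NADPH (0.016 mM) and alpha-KG (2 mM) added; 80 min at RT, pH 7.5. Remaining NADPH coupled via diaphorase/resazurin to fluorescence (540/590 nm); concentration-response curves normalized to no-enzyme control.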
TrxR1 inh = rat TrxR1 inhibition; O89049; recombinant rTrxR1, NADPH fluorescence consumption, selenite substrate; Potency, µM (doses to about 114 µM), for the others: top-dose activity change, negative = inhibition, actives largely listed as inhibitors; 390,000 tested, 1% active; note: % is set by controls: 0 for no effect and ±100 for the full control effect; nearly all actives have a fitted effect of over 65% in size
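Rat TrxR1 (90 nM in the dispensed reagent) was pre-reduced with 400 uM NADPH for 5 min at room temperature, then incubated with compound for 15 min. After 400 uM selenite was added, NADPH fluorescence (Ex 340/Em 450 nm) was followed for 8 min.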
Nrf2 block = inhibitors of Nrf2 signaling; AID 504444; 360,000 tested, 2.1% active; A549 ARE-Fluc reporter, luciferase luminescence, 18-24 h; Potency, µM (top dose mostly 46 µM), inactives show at the highest dose activity change, negative = inhibition, usual class: inhibitors; note: % is set by controls: 0 for no effect and ±100 for the full control effect; nearly all actives have a fitted effect of over 60% in size
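Nrf2 activity is the BugLite luminescence, read 15 min after reagent at room temperature, following CellTiter-Fluor cytotoxicity readout (30 min, 37C). Compound titrations were applied for 18-24 h to 5000 A549 ARE_Fluc cells/well in 5% FBS OPTI-MEM.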
Mito fusion yeast = blocks mitochondrial division or promotes mitochondrial fusion; Potency, µM (series often up to 46.1 µM), for the others: at the highest dose growth rescue (activation), usual class: activators; S. cerevisiae fusion-defective mutant growth rescue, CellTiterGlo 48 h; 320,000 tested, 0.23% active; AID 485298; note: % of control where 0% means no effect; nearly all actives have a fitted effect of over 45% in size
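Growth-rescue viability read-out: after 48 h at the non-permissive 37C in glycerol/ethanol YPEG, yeast mitochondrial fusion mutants are measured by CellTiterGlo luminescence; compounds (23 nl pinned per well) restoring growth score as division inhibitors or fusion activators.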
* marks the source's active call; other numbers are inactive results; ! = a repeat was not active; [ ] = another dose, or the depositor's remark. Calls come from the whole dose curve; as a rule, active = well fitted curve in the direction sought with a large enough effect; inconclusive = small, poorly fitted or top-dose-only effect, or another doubt; inactive = no such curve, though single readings can be large; an effect the other way counts as inactive or inconclusive. Potency is the fitted concentration of half-maximal effect.

For COc1ccc(-n2nc(C(=O)N3CCN(c4cccc(C(F)(F)F)c4)CC3)c3c4ccccc4n(C)c3c2=O)cc1Cl the results were TrxR1 substrate -1%, A549 tox 12%, IDH1 R132H inh 0%, TrxR1 inh 20% and Nrf2 block 22%.
O=C1C=C(c2cccc(Cl)c2O)C[C@@H](c2ccc(Cl)cc2)C1 was read as TrxR1 substrate -3%, A549 tox 2%, IDH1 R132H inh -2%, TrxR1 inh 6%, Nrf2 block 14% and Mito fusion yeast 13µM*.
Screening O=C(C=C1SCCS1)/C=C/c1ccco1 returned TrxR1 substrate -9%, A549 tox -12%, IDH1 R132H inh 11%, TrxR1 inh 40µM*, Nrf2 block inconclusive and Mito fusion yeast -2%.
`O=C1NC(=Nc2ccccc2Cl)S/C1=C\c1cccc([N+](=O)[O-])c1` gave TrxR1 substrate -7%, A549 tox -2%, IDH1 R132H inh -4%, TrxR1 inh -4%, Nrf2 block 29% and Mito fusion yeast -23%.
Screening Cc1cccc(NCCC(=O)c2ccc(Br)cc2)c1 returned TrxR1 substrate -3%, A549 tox 2%, IDH1 R132H inh 3%, TrxR1 inh 25µM*, Nrf2 block inconclusive and Mito fusion yeast -1%.
For CS(=O)(=O)c1nc(-c2ccc(F)cc2)cc(C(F)(F)F)n1 the results were TrxR1 substrate 18%, A549 tox inconclusive, IDH1 R132H inh 10%, TrxR1 inh 18µM*, Nrf2 block inconclusive and Mito fusion yeast -31%.
`Cc1oc(-c2ccccc2Cl)nc1CSCC(=O)N1CCCC1` gave TrxR1 substrate -5%, A549 tox -2%, IDH1 R132H inh -2%, TrxR1 inh -14%, Nrf2 block inconclusive and Mito fusion yeast -4%.
Screening CCOc1ccc(NS(=O)(=O)c2ccc(C(=O)N3CCN(c4ncccn4)CC3)cc2)cc1 returned TrxR1 substrate 8%[57.1 µM], A549 tox -21%, IDH1 R132H inh -4%, TrxR1 inh 10%[57.1 µM], Nrf2 block 16µM* and Mito fusion yeast 1%.
CCCCOC(=O)c1ccc(NC(=O)c2ccc3c(c2)CCCN3S(C)(=O)=O)cc1 was read as TrxR1 substrate 17%, A549 tox 6%, IDH1 R132H inh 0%, TrxR1 inh 55% and Nrf2 block inconclusive.
For O=C(CSCc1nc2ccccc2[nH]1)Nc1ccc2ccccc2c1 the results were TrxR1 substrate -7%, A549 tox 1%, IDH1 R132H inh 0%, TrxR1 inh 10%, Nrf2 block 0% and Mito fusion yeast -1%.
For CCCc1c(-c2ccc(O)cc2)nn(-c2ccc(O)cc2)c1-c1ccc(O)cc1 the results were TrxR1 substrate 5%[57.1 µM], A549 tox -7%, IDH1 R132H inh inconclusive, TrxR1 inh 22%[57.1 µM], Nrf2 block -7% and Mito fusion yeast 16µM*!.
Screening Cc1cccc(NC(=S)N/N=C/c2ccc([N+](=O)[O-])s2)c1 returned TrxR1 substrate -9%, A549 tox inconclusive, IDH1 R132H inh 2%, TrxR1 inh -13%, Nrf2 block 11µM* and Mito fusion yeast -21%.
`Cc1cccc(C)c1NC(=O)C1CCCN(S(=O)(=O)c2c(C)noc2/C=C/N(C)C)C1` (stereo unspecified) gave TrxR1 substrate -14%, A549 tox 0%, IDH1 R132H inh -14%, TrxR1 inh -10% and Nrf2 block 2%.
`CC(C)CNC(=O)COC(=O)C1c2ccccc2Oc2ccccc21` gave TrxR1 substrate 9%[57.1 µM], A549 tox 1%, IDH1 R132H inh 8%, TrxR1 inh 15%, Nrf2 block 2% and Mito fusion yeast 14%.
`Cc1ccc(-c2nnc(NC3CCCCC3)c3ccccc23)cc1S(=O)(=O)N1CCN(C)CC1` gave TrxR1 substrate 7%, A549 tox inconclusive, IDH1 R132H inh 0%, TrxR1 inh 11%, Nrf2 block 23µM* and Mito fusion yeast -2%.
For COc1cccc(-c2nc(C#N)c(N3CCN(C(=O)c4ccco4)CC3)o2)c1 the results were TrxR1 substrate 182%, A549 tox 2%, IDH1 R132H inh 3%, TrxR1 inh 140%, Nrf2 block 4% and Mito fusion yeast 2%.
Screening CCOC(=O)CNCCC(=O)c1ccc(Br)cc1 returned TrxR1 substrate -3%, A549 tox 0%, IDH1 R132H inh -1%, TrxR1 inh 0.28µM*, Nrf2 block 4% and Mito fusion yeast -2%.
Screening Cc1ccc(S(=O)(=O)/N=C(/NC(=S)Nc2ccccc2)c2ccccc2)cc1 returned TrxR1 substrate 1%, A549 tox 3%, IDH1 R132H inh 4%, TrxR1 inh 8.9µM*, Nrf2 block inconclusive and Mito fusion yeast 7%.
`O=C(Nc1ccccc1)c1ccc(S(=O)(=O)NCC2CCCO2)cc1` (stereo unspecified) gave TrxR1 substrate -5%, A549 tox 1%, IDH1 R132H inh 6%, TrxR1 inh 25%, Nrf2 block 3% and Mito fusion yeast 2%.
`Cc1cc(C)c2nc(N3C(=O)C(O)=C(C(=O)c4ccco4)C3c3ccc(O)cc3)sc2c1` (stereo unspecified) gave TrxR1 substrate -2%, A549 tox inconclusive, IDH1 R132H inh 46µM*, TrxR1 inh -20%, Nrf2 block -2% and Mito fusion yeast 5%.
Screening CN1CCc2nc(SCC(=O)Nc3ccc(OC(F)(F)F)cc3)c(C#N)c(-c3cccs3)c2C1 returned TrxR1 substrate 3%, A549 tox 2%, IDH1 R132H inh 2%, TrxR1 inh 10µM*, Nrf2 block 2% and Mito fusion yeast 6%.
Screening Cc1cc(OCC(=O)N2CCN(c3cccc(Cl)c3)CC2)c2c(C)c(C)c(=O)oc2c1 returned TrxR1 substrate 2%, A549 tox 1%, IDH1 R132H inh -4%, TrxR1 inh 33%, Nrf2 block 13% and Mito fusion yeast 13%.
Screening NCCc1nc2cccnc2n1-c1ccccc1 returned TrxR1 substrate -3%[57.1 µM], A549 tox 1%, IDH1 R132H inh 0% and TrxR1 inh 3%[57.1 µM].
COc1ccc(-c2[nH]c(-c3cc(OC)c4c(c3)OCO4)nc2-c2ccccc2)cc1 was read as TrxR1 substrate 39%, A549 tox inconclusive, IDH1 R132H inh 1%, TrxR1 inh -19%, Nrf2 block 23µM* and Mito fusion yeast inconclusive.
Screening CCn1cc(C(=O)NCc2ccco2)c2cc(OC)c(OC)cc2c1=O returned TrxR1 substrate 4%, A549 tox -3%, IDH1 R132H inh 4%, TrxR1 inh -17%, Nrf2 block inconclusive and Mito fusion yeast 4%.
